# Data taken from PubChem BioAssay AID1159580 (chemical genetic matrix, 2015).
# Several values for one entry are separate records, joined by “and”; a condition that tells them apart may be missing. Identical values can stand only once. The campaign covered roughly 5,500 compounds. About 2,000 (36%) were called active. Inconclusive results (about 18%) are left out. The list shows a part of the results. Values without a mark were called inactive. No stated cut-off is given here; in the data, active means normalized growth mostly below about 0.91 (no sharp cut-off); inconclusive means no clear call, values can overlap the other calls; inactive means mostly above about 0.92.
# Assay: chemical genetic growth profiling, strain panel (AID 1159580);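 further: tested at 20 µM; growth read once vehicle control cultures reached saturation at 30 °C; 1 = growth at the plate median or of vehicle wells; lower values mean less growth of the strain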
# Conditions: growth OD
compound,measurement,setting,value
OCCN1CCN(CCCN2c3ccccc3Sc3ccc(C(F)(F)F)cc32)CC1,normalized growth,"S. cerevisiae deletion strains, locus YJR075W, strain HOC1, hits give low values",0.939 and 0.985
same,normalized growth,"S. cerevisiae deletion strains, locus YKL009W, strain mrt4, hits give low values",0.926
same,normalized growth,"S. cerevisiae deletion strains, locus YKL068W, hits give low values",0.987
same,normalized growth,"S. cerevisiae deletion strains, locus YKL085W, strain MDH1 (second series), hits give low values",0.981
same,normalized growth,"S. cerevisiae deletion strains, locus YKL085W, strain MDH1, hits give low values",0.981
same,normalized growth,"S. cerevisiae deletion strains, locus YKL160W, strain elf1, hits give low values",0.907
same,normalized growth,"S. cerevisiae deletion strains, locus YKL190W, strain CNB1, hits give low values",0.975
same,normalized growth,"S. cerevisiae deletion strains, locus YKR001C, strain vps1, hits give low values",0.864 (active)
same,normalized growth,"S. cerevisiae deletion strains, locus YKR026C, strain gcn3, hits give low values",0.998
same,normalized growth,"S. cerevisiae deletion strains, locus YKR091W, strain srl3, hits give low values",0.976
same,normalized growth,"S. cerevisiae deletion strains, locus YLL001W, strain dnm1, hits give low values",0.983
same,normalized growth,"S. cerevisiae deletion strains, locus YLL026W, hits give low values",0.968
same,normalized growth,"S. cerevisiae deletion strains, locus YLL041C, strain sdh2, hits give low values",0.968
same,normalized growth,"S. cerevisiae deletion strains, locus YLR027C, strain aat2, hits give low values",0.951
same,normalized growth,"S. cerevisiae deletion strains, locus YLR039C, strain RIC1, hits give low values",1.48 [resistant] (active)
same,normalized growth,"S. cerevisiae deletion strains, locus YLR058C, strain SHM2, hits give low values",0.976
same,normalized growth,"S. cerevisiae deletion strains, locus YLR102C, strain apc9, hits give low values",0.995
same,normalized growth,"S. cerevisiae deletion strains, locus YLR221C, strain rsa3, hits give low values",0.975
same,normalized growth,"S. cerevisiae deletion strains, locus YLR258W, strain gsy2, hits give low values",0.949
same,normalized growth,"S. cerevisiae deletion strains, locus YLR262C, strain YPT6 (second series), hits give low values",1.04
same,normalized growth,"S. cerevisiae deletion strains, locus YLR262C, strain YPT6, hits give low values",1.41 [resistant] (active)
same,normalized growth,"S. cerevisiae deletion strains, locus YLR268W, strain sec22, hits give low values",0.901
same,normalized growth,"S. cerevisiae deletion strains, locus YLR320W, strain mms22, hits give low values",0.999
same,normalized growth,"S. cerevisiae deletion strains, locus YLR330W, strain CHS5, hits give low values",1.03
same,normalized growth,"S. cerevisiae deletion strains, locus YLR342W, strain FKS1 (second series), hits give low values",0.723 (active)
same,normalized growth,"S. cerevisiae deletion strains, locus YLR342W, strain FKS1, hits give low values",0.807 (active)
same,normalized growth,"S. cerevisiae deletion strains, locus YLR357W, strain rsc2, hits give low values",0.984
same,normalized growth,"S. cerevisiae deletion strains, locus YLR370C, strain arc18, hits give low values",0.952
same,normalized growth,"S. cerevisiae deletion strains, locus YLR371W, strain rom2, hits give low values",0.983
same,normalized growth,"S. cerevisiae deletion strains, locus YLR384C, strain iki3, hits give low values",0.981
same,normalized growth,"S. cerevisiae deletion strains, locus YLR418C, strain cdc73, hits give low values",0.76 (active)
same,normalized growth,"S. cerevisiae deletion strains, locus YML016C, strain PPZ1, hits give low values",0.994
same,normalized growth,"S. cerevisiae deletion strains, locus YML032C, strain rad52, hits give low values",0.926
same,normalized growth,"S. cerevisiae deletion strains, locus YML120C, strain ndi1, hits give low values",0.995
same,normalized growth,"S. cerevisiae deletion strains, locus YML124C, strain tub3, hits give low values",1
same,normalized growth,"S. cerevisiae deletion strains, locus YMR058W, strain fet3, hits give low values",0.884 (active)
same,normalized growth,"S. cerevisiae deletion strains, locus YMR078C, strain ctf18, hits give low values",0.986
same,normalized growth,"S. cerevisiae deletion strains, locus YMR125W, strain sto1, hits give low values",0.957
same,normalized growth,"S. cerevisiae deletion strains, locus YMR129W, hits give low values",0.978
same,normalized growth,"S. cerevisiae deletion strains, locus YMR205C, strain PFK2, hits give low values",0.992
same,normalized growth,"S. cerevisiae deletion strains, locus YMR223W, strain ubp8, hits give low values",0.963
same,normalized growth,"S. cerevisiae deletion strains, locus YMR231W, strain pep5, hits give low values",0.0843 (active)
same,normalized growth,"S. cerevisiae deletion strains, locus YMR263W, strain SAP30, hits give low values",0.933 and 0.994
same,normalized growth,"S. cerevisiae deletion strains, locus YMR307W, strain GAS1, hits give low values",0.852 and 1.02
same,normalized growth,"S. cerevisiae deletion strains, locus YNL067W, strain RPL9B, hits give low values",0.921
same,normalized growth,"S. cerevisiae deletion strains, locus YNL071W, strain lat1, hits give low values",0.988
same,normalized growth,"S. cerevisiae deletion strains, locus YNL128W, strain TEP1, hits give low values",0.944
same,normalized growth,"S. cerevisiae deletion strains, locus YNL153C, strain GIM3, hits give low values",0.919 and 0.859
same,normalized growth,"S. cerevisiae deletion strains, locus YNL175C, strain NOP13, hits give low values",1.01
same,normalized growth,"S. cerevisiae deletion strains, locus YNL197C, strain WHI3, hits give low values",1.01
same,normalized growth,"S. cerevisiae deletion strains, locus YNL209W, strain ssb2, hits give low values",0.952
same,normalized growth,"S. cerevisiae deletion strains, locus YNL224C, strain SQS1, hits give low values",1.02
same,normalized growth,"S. cerevisiae deletion strains, locus YNL233W, strain BNI4, hits give low values",0.909
same,normalized growth,"S. cerevisiae deletion strains, locus YNL248C, strain rpa49, hits give low values",0.901
same,normalized growth,"S. cerevisiae deletion strains, locus YNL250W, strain rad50, hits give low values",0.989
same,normalized growth,"S. cerevisiae deletion strains, locus YNL271C, strain bni1, hits give low values",0.986
same,normalized growth,"S. cerevisiae deletion strains, locus YNL298W, strain CLA4, hits give low values",0.963
same,normalized growth,"S. cerevisiae deletion strains, locus YNL307C, strain MCK1, hits give low values",0.98
same,normalized growth,"S. cerevisiae deletion strains, locus YNL322C, strain KRE1 (second series), hits give low values",0.968
same,normalized growth,"S. cerevisiae deletion strains, locus YNL322C, strain KRE1, hits give low values",0.995
same,normalized growth,"S. cerevisiae deletion strains, locus YNR049C, strain mso1, hits give low values",0.984
same,normalized growth,"S. cerevisiae deletion strains, locus YNR052C, strain pop2, hits give low values",0.938
same,normalized growth,"S. cerevisiae deletion strains, locus YOL006C, strain TOP1, hits give low values",0.629
same,normalized growth,"S. cerevisiae deletion strains, locus YOL012C, strain htz1",1.6
same,normalized growth,"S. cerevisiae deletion strains, locus YOL147C, strain pex11, hits give low values",0.986
same,normalized growth,"S. cerevisiae deletion strains, locus YOR001W, strain rrp6, hits give low values",0.943
same,normalized growth,"S. cerevisiae deletion strains, locus YOR061W, strain CKA2, hits give low values",0.987
same,normalized growth,"S. cerevisiae deletion strains, locus YOR069W, strain VPS5, hits give low values",0.986
same,normalized growth,"S. cerevisiae deletion strains, locus YOR070C, strain gyp1, hits give low values",0.938
same,normalized growth,"S. cerevisiae deletion strains, locus YOR080W, strain dia2, hits give low values",0.989
same,normalized growth,"S. cerevisiae deletion strains, locus YOR083W, strain WHI5 (second series), hits give low values",0.886
same,normalized growth,"S. cerevisiae deletion strains, locus YOR083W, strain WHI5, hits give low values",0.855 (active)
same,normalized growth,"S. cerevisiae deletion strains, locus YOR106W, strain vam3, hits give low values",0.644 (active)
same,normalized growth,"S. cerevisiae deletion strains, locus YOR136W, strain idh2, hits give low values",0.978
same,normalized growth,"S. cerevisiae deletion strains, locus YOR144C, strain elg1, hits give low values",0.999
same,normalized growth,"S. cerevisiae deletion strains, locus YOR184W, strain ser1, hits give low values",0.99
same,normalized growth,"S. cerevisiae deletion strains, locus YOR265W, strain rbl2, hits give low values",0.986
same,normalized growth,"S. cerevisiae deletion strains, locus YOR270C, strain vph1, hits give low values",0.788
same,normalized growth,"S. cerevisiae deletion strains, locus YOR290C, strain snf2, hits give low values",0.911
same,normalized growth,"S. cerevisiae deletion strains, locus YOR316C, strain cot1, hits give low values",0.991
same,normalized growth,"S. cerevisiae deletion strains, locus YPL051W, strain arl3, hits give low values",0.874 (active)
same,normalized growth,"S. cerevisiae deletion strains, locus YPL055C, strain LGE1, hits give low values",0.902 and 0.943
same,normalized growth,"S. cerevisiae deletion strains, locus YPL078C, strain atp4, hits give low values",0.941
same,normalized growth,"S. cerevisiae deletion strains, locus YPL106C, strain sse1, hits give low values",0.988
same,normalized growth,"S. cerevisiae deletion strains, locus YPL240C, strain hsp82, hits give low values",0.984
same,normalized growth,"S. cerevisiae deletion strains, locus YPL241C, strain CIN2, hits give low values",0.997
same,normalized growth,"S. cerevisiae deletion strains, locus YPR119W, strain clb2, hits give low values",0.988
same,normalized growth,"S. cerevisiae deletion strains, locus YPR141C, strain kar3, hits give low values",0.985
same,normalized growth,"S. cerevisiae deletion strains, locus YPR163C, strain tif3, hits give low values",0.89 (active)
same,normalized growth,"S. cerevisiae deletion strains, locus YPR167C, strain met16, hits give low values",0.984
same,normalized growth,"S. cerevisiae deletion strains, strain wtn01, hits give low values",0.887 (active)
same,normalized growth,"S. cerevisiae strains, strain wild type, hits give low values",0.949
